Assay results as given in the supplement of paper PMC10127200.
Where a name gives a salt, the structure may show the parent alone.

Legend:
Assay in all cases: Euclidean distance of Cell Painting phenotypic profile (signed KS, 77 features) to DMSO centroid (dimensionless distance); 5 or 10 uM (library dependent); higher = stronger phenotypic change vs DMSO (phenoactivity)
Settings in all cases: 48 h
[1] = tested on: 786-O
Procedure, shortened: (§1)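 Five cancer lines and a healthy fibroblast line received library compounds at 10 or 5 uM (library-dependent, 0.1% DMSO final) for 48 h. Stained cells were imaged confocally at 20X (9 fields/well). Harmony extracted 77 features, each scored as a signed Kolmogorov-Smirnov statistic against same-plate vehicle wells. Profiles were plate-position corrected, correlation-weighted and replicate-averaged at the top dose. Phenoactivity is the Euclidean distance from each profile to the median vehicle profile.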

[2] = tested on: A549
Procedure, shortened: as §1

[3] = tested on: DU145
Procedure, shortened: as §1

[4] = tested on: FB
Procedure, shortened: as §1

[5] = tested on: HEPG2
Procedure, shortened: as §1

[6] = tested on: OVCAR4
Procedure, shortened: as §1

SMILES | Euclidean distance [1] | Euclidean distance [2] | Euclidean distance [3] | Euclidean distance [4] | Euclidean distance [5] | Euclidean distance [6]
CO[C@@H](C(=O)N1Cc2[nH]nc(NC(=O)c3ccc(N4CCN(C)CC4)cc3)c2C1)c1ccccc1 | 1.39 | 1.46 | 1.66 | 1.66 | 1.25 | 1.03
N#CC(c1ccnc(OCc2ccc(CN3CCOCC3)cc2)n1)c1nc2ccccc2s1 (stereo not drawn) [Bentamapimod] | 1.54 | 1.83 | 1.31 | 1.81 | 1.38 | 1.36
COc1cc2nc(N3CCN(C(=O)C4CCCO4)CC3)nc(N)c2cc1OC (stereo not drawn) [Terazosin HCl] | 1.12 | 0.699 | 0.618 | 1.15 | 1.33 | 1.01
Nc1ccn([C@@H]2O[C@H](CO)[C@@H](O)[C@H]2O)c(=O)n1 [Cytidine] | 1.92 | 0.659 | 1.04 | 0.943 | 1.9 | 1
CC1(C)OCCn2c1nc1c(N3CCOCC3)nc(-c3cnc(N)nc3)nc12 | 2.79 | 2.94 | 2.05 | 4.44 | 2.32 | 2.93
C[C@H](NC(=O)CCc1nc2ccccc2c(=O)[nH]1)c1ccccc1 | 1.42 | 1.74 | 1.13 | 1.04 | 1.15 | 1.27
CCCC(=O)[O-].[Na+] [Sodium butyrate] | 1.42 | 0.966 | 1.17 | 1.13 | 0.665 | 1.51
CCCCOc1nc(N)c2c(n1)N(Cc1cccc(CN3CCCC3)c1)CC(=O)N2 | 1.32 | 0.517 | 0.661 | 0.941 | 0.589 | 1
NC[C@@H]1O[C@H](O[C@H]2[C@@H](O)[C@H](O[C@@H]3[C@@H](O)[C@H](N)C[C@H](N)[C@H]3O[C@H]3O[C@H](CO)[C@@H](O)[C@H](O)[C@H]3N)O[C@@H]2CO)[C@H](N)[C@@H](O)[C@@H]1O [Paromomycin Sulfate] | 1.05 | 1.06 | 0.88 | 1.2 | 0.817 | 1
CCNC(=O)[C@H]1O[C@@H](n2cnc3c(N)nc(NCCc4ccc(CCC(=O)O)cc4)nc32)[C@H](O)[C@@H]1O | 0.618 | 0.662 | 0.916 | 0.846 | 0.636 | 0.752
CCN(CC)CCNC(=O)c1cc(Cl)c(N)cc1OC [Metoclopramide HCl] | 0.662 | 0.513 | 0.62 | 0.54 | 0.614 | 0.647
CC[C@H](C)[C@H](NC(=O)[C@H](Cc1ccc(O)cc1)NC(=O)[C@@H](NC(=O)[C@H](CCCN=C(N)N)NC(=O)[C@@H](N)CC(=O)O)C(C)C)C(=O)N[C@@H](Cc1cnc[nH]1)C(=O)N1CCC[C@H]1C(=O)N[C@@H](Cc1ccccc1)C(=O)O [Angiotensin II human Acetate] | 1.66 | 0.986 | 0.817 | 1.24 | 0.532 | 0.985
CCOC(=O)[C@H]1O[C@@H]1C(=O)N[C@@H](CC(C)C)C(=O)NCCC(C)C [Aloxistatin] | 0.731 | 2.18 | 1.26 | 1.17 | 0.539 | 0.987
Cc1cccc(C)c1N(CC(=O)Nc1ccc(-c2ncon2)cc1)C(=O)C1CCS(=O)(=O)CC1 [Amenamevir] | 1.07 | 0.772 | 0.783 | 1.3 | 0.5 | 1.2
C[C@H](CCC(=O)O)[C@H]1CC[C@H]2[C@@H]3[C@H](O)C[C@@H]4C[C@H](O)CC[C@]4(C)[C@H]3C[C@H](O)[C@]12C [Cholic acid] | 1.14 | 0.83 | 0.953 | 0.727 | 0.875 | 1.12
CCN(CCCCOC(=O)c1ccc(OC)c(OC)c1)C(C)Cc1ccc(OC)cc1 (stereo not drawn) [Mebeverine Hydrochloride] | 0.875 | 1.21 | 1.06 | 1.29 | 0.855 | 1.91
CCOC(=O)C1=C(N)Oc2ccc(Br)cc2C1C(C#N)C(=O)OCC (stereo not drawn) | 0.871 | 1.18 | 1.12 | 1.03 | 1.03 | 0.791
Oc1cc(O)c2c(c1)OC(c1ccc(O)c(O)c1)C(O)C2 (single isomer, unassigned; (+)) [(+)-Catechin] | 0.785 | 0.904 | 0.506 | 0.842 | 0.247 | 0.849
O=C(Nc1ncc([N+](=O)[O-])s1)c1ccccc1O [Tizoxanide] | 2.03 | 1.85 | 2.61 | 2.81 | 2.81 | 1.81
CC(C)Cc1ccc(C(C)C(=O)OCc2ccccn2)cc1 (stereo not drawn) [Ibuprofen piconol] | 1.39 | 0.595 | 0.983 | 0.788 | 0.518 | 1.2
CCCC(=O)O[C@]1(C(=O)COC(C)=O)CC[C@H]2[C@@H]3C[C@H](F)C4=CC(=O)C=C[C@]4(C)[C@@]3(F)[C@@H](O)C[C@@]21C [Difluprednate] | 1.73 | 2.5 | 2.59 | 1.74 | 0.695 | 1.82
CC(C)c1nc(CN(C)C(=O)N[C@H](C(=O)N[C@@H](Cc2ccccc2)C[C@H](O)[C@H](Cc2ccccc2)NC(=O)OCc2cncs2)C(C)C)cs1 [Ritonavir] | 1.49 | 1.26 | 1.08 | 1.35 | 1.58 | 1.77
COc1c(-c2ccc3cc(NS(C)(=O)=O)ccc3c2)cc(-n2ccc(=O)[nH]c2=O)cc1C(C)(C)C [Dasabuvir(ABT-333)] | 1.78 | 1.78 | 1.27 | 1.48 | 1.05 | 1.42
